Data as given in PubChem BioAssay.
Several values for one entry are separate records, joined by “and”; a condition that tells them apart may be missing. Identical values can stand only once. Activity calls are given as the source filed them.

Tests used:
[1] = binders of probe aFSTL3 on microarray, primary screen, stem cell growth factor project, biochemical, small-molecule microarray, fluorescence 635/667 (AID 1064); settings: higher = more signal;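 further: measures binding of the biotinylated anti-FSTL3 antibody to printed compounds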
[2] = binders from COS7 lysate, DM2A8 probe, primary screen, torsin A project, cell lysate, small-molecule microarray, fluorescence 635/667 (AID 1065); settings: higher = more signal, COS7 lysate expressing mutant human TOR1A
[3] = binders of probe aFGF2 on microarray, primary screen, stem cell growth factor project, biochemical, small-molecule microarray, fluorescence 635/667 (AID 1067); settings: higher = more signal;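 further: measures binding of biotinylated aFGF2 protein to printed compounds on slides; z-score merges feature fluorescence and signal-to-noise across triplicate slides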
[4] = binders of probe aFGF10 on microarray, primary screen, stem cell growth factor project, biochemical, small-molecule microarray, fluorescence 635/667 (AID 1071); settings: higher = more signal;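 further: score merges 667 nm spot intensity and signal to noise from triplicate slides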
[5] = molecular target: Neurogenic locus notch homolog protein 2 (Homo sapiens) (UniProt Q04721); experiment: Notch2 binders on small-molecule microarrays, primary screen, biochemical, small-molecule microarray, 635 nm fluorescence, stem cell growth factors (AID 1073); settings: Notch2 binding, higher = more signal
Sequence of Neurogenic locus notch homolog protein 2 (Homo sapiens) (Q04721 whole entry, looked up, canonical isoform): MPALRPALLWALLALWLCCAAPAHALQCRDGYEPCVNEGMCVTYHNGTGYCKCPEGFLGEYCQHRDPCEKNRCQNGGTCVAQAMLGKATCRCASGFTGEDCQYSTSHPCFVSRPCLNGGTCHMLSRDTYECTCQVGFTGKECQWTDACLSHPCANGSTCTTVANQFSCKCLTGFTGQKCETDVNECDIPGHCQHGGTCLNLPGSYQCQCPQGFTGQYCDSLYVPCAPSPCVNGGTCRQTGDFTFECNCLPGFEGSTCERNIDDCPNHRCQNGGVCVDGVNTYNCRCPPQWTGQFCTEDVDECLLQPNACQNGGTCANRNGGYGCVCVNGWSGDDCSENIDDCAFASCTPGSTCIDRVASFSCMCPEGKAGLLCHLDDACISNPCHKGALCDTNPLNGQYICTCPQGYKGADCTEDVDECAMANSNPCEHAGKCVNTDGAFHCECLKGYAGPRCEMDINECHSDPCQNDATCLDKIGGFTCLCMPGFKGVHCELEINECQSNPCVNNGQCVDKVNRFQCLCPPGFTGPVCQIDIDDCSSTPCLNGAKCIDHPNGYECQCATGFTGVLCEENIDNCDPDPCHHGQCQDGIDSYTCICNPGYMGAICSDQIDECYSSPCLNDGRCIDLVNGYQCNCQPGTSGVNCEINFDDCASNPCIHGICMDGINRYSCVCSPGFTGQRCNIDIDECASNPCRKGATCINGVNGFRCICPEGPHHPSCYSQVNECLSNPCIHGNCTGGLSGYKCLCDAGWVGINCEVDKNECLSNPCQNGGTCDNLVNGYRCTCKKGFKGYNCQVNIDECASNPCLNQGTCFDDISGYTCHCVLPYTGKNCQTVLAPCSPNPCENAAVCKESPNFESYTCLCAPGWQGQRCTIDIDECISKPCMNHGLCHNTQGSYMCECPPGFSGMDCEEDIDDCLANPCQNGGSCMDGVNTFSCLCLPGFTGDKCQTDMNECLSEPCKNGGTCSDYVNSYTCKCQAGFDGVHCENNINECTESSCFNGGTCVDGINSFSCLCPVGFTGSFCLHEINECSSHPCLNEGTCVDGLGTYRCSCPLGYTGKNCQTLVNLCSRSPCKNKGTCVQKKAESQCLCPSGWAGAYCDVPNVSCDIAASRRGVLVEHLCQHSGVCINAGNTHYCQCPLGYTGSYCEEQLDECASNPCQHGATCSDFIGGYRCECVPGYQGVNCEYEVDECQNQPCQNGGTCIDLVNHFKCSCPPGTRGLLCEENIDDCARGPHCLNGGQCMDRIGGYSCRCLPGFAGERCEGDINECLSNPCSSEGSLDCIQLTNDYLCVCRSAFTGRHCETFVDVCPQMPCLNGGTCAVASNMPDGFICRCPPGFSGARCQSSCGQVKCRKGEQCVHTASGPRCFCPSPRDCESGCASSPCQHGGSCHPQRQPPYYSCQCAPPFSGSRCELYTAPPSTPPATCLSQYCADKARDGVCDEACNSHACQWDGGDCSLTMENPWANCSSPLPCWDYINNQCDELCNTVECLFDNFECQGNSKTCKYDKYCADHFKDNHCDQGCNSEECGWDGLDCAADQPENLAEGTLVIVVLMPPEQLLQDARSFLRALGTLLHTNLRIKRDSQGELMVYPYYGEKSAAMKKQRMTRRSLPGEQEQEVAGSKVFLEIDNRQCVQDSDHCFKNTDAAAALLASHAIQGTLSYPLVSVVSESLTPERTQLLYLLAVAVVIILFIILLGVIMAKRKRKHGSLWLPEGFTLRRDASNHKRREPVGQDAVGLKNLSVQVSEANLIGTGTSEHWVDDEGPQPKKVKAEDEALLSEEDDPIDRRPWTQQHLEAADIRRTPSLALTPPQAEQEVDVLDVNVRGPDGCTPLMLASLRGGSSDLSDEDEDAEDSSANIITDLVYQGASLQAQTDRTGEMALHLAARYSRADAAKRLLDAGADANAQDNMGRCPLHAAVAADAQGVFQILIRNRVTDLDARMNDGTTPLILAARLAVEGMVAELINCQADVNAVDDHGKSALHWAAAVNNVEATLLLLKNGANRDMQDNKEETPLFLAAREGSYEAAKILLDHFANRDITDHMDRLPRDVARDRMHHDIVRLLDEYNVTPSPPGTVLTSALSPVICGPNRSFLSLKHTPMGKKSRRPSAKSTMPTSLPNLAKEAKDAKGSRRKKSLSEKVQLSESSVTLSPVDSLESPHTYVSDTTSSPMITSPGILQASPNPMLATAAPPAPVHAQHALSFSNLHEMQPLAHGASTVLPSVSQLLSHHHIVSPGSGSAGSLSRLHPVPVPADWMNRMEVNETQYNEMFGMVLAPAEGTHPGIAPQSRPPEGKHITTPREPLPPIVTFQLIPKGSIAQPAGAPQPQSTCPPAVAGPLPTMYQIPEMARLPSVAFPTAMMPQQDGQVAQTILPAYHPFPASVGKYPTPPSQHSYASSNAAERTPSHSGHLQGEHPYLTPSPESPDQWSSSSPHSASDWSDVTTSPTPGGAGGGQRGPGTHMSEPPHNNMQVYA

[6] = molecular target: Pro-neuregulin-1, membrane-bound isoform (Homo sapiens) (UniProt Q02297); experiment: NRG1 binders on small-molecule microarrays, primary screen, psychiatric disease protein project, biochemical, small-molecule microarray, fluorescence 635/667 (AID 1075); settings: NRG1 binding, 635 nm fluorescence, higher = more signal;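 further: score combines 667 nm spot fluorescence with signal to noise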
[7] = system: Neuregulin-1 EGF-like domain; experiment: binders of neuregulin-1 EGF-like domain, primary screen, biochemical, small-molecule microarray, 635 nm fluorescence (AID 1081); settings: small-molecule microarray binding, higher = more signal;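 further: binding of the protein to compounds printed on small-molecule microarray slides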
[8] = FRG1 promoter luciferase signal modulators, primary screen, FRG1 inhibition for FSHD, cell-based, C2C12 myotubes, firefly/Renilla luciferase, luminescence (AID 1084); settings: higher = more signal, called active from +8 up or from −8 down
[9] = binders of probe aFST on microarray, primary screen, stem cell growth factor project, biochemical, small-molecule microarray, fluorescence 635/667 (AID 1086); settings: higher = more signal;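 further: score merges 667 nm fluorescence with signal-to-noise of each printed compound spot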
[10] = binders of probe aHhip on microarray, primary screen, stem cell growth factor project, biochemical, small-molecule microarray, fluorescence 635/667 (AID 1087); settings: higher = more signal;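 further: score merges spot fluorescence at 667nm with spot signal to noise ratio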
[11] = system: PRMT1 (protein arginine N-methyltransferase 1); experiment: PRMT1 binders on small-molecule microarrays, primary screen, biochemical, small-molecule microarray, 635 nm fluorescence (AID 1088); settings: small-molecule microarray binding, higher = more signal;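 further: binding of Prmt1 protein to compounds spotted on small-molecule microarray slides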
[12] = yeast growth modulation, basal conditions, primary screen, YJM789 clinical isolate, OD600, 24 h (AID 1089);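 further: growth of clinical yeast isolate S. cerevisiae YJM 789 seeded 1000 cells per well; test concentration not given here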; settings: S. cerevisiae YJM789 growth, higher = more signal, called active from +8 up or from −8 down
[13] = fission yeast growth modulation, primary screen, strain 972, OD600, 24 h, no modulator (AID 1090);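 further: basal condition with compound alone and no growth modifier present; test concentration not given here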; settings: S. pombe 972 growth, higher = more signal, called active from +8 up or from −8 down
[14] = S. cerevisiae growth modulation with rapamycin, primary screen, strain BY4716, OD600, 96 h (AID 1091); settings: higher = more signal, called active from +8 up or from −8 down; further: test concentration not given here
[15] = molecular target: Torsin-1A-interacting protein 2 (Homo sapiens) (UniProt Q8NFQ8); experiment: LULL1 binders on small-molecule microarray, primary screen, cell lysate, human LULL1 lysate, 635/667 nm fluorescence (AID 1092); settings: hLULL1 lysate binding, 635 nm fluorescence, higher = more signal;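 further: probe is lysate of COS7 cells overexpressing human LULL1; score merges per-feature 667 nm fluorescence with signal-to-noise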
[16] = E. coli growth modulation, two-sided OD650, primary screen, E. coli filamentation project, strain DRC41, 24 h (AID 1093); settings: OD650, 24 h, higher = more signal, called active from +8 up or from −8 down;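 further: MC1000 strain lacking acrAB efflux and sulA so SOS filamentation is blocked; test concentration not given here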
[17] = small-molecule microarray binders of probe aLefty2, primary screen, biochemical, biotinylated probe, 635/667 nm fluorescence (AID 1094); settings: higher = more signal;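 further: score merges spot fluorescence near 667 nm with spot signal-to-noise ratio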
[18] = system: Noggin (protein binding on small-molecule microarray); experiment: Noggin binders on small-molecule microarray, primary screen, biochemical, 635/667 nm fluorescence (AID 1095); settings: 635 nm fluorescence, higher = more signal;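 further: score merges 667 nm feature fluorescence with signal to noise over triplicate slides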
[19] = molecular target: Neurogenic locus notch homolog protein 3 (Homo sapiens) (UniProt Q9UM47); experiment: NOTCH3 binders on small-molecule microarray, primary screen, biochemical, 635/667 nm fluorescence (AID 1096); settings: NOTCH3 binding, 635 nm fluorescence, higher = more signal
Sequence of Neurogenic locus notch homolog protein 3 (Homo sapiens) (Q9UM47 whole entry, looked up): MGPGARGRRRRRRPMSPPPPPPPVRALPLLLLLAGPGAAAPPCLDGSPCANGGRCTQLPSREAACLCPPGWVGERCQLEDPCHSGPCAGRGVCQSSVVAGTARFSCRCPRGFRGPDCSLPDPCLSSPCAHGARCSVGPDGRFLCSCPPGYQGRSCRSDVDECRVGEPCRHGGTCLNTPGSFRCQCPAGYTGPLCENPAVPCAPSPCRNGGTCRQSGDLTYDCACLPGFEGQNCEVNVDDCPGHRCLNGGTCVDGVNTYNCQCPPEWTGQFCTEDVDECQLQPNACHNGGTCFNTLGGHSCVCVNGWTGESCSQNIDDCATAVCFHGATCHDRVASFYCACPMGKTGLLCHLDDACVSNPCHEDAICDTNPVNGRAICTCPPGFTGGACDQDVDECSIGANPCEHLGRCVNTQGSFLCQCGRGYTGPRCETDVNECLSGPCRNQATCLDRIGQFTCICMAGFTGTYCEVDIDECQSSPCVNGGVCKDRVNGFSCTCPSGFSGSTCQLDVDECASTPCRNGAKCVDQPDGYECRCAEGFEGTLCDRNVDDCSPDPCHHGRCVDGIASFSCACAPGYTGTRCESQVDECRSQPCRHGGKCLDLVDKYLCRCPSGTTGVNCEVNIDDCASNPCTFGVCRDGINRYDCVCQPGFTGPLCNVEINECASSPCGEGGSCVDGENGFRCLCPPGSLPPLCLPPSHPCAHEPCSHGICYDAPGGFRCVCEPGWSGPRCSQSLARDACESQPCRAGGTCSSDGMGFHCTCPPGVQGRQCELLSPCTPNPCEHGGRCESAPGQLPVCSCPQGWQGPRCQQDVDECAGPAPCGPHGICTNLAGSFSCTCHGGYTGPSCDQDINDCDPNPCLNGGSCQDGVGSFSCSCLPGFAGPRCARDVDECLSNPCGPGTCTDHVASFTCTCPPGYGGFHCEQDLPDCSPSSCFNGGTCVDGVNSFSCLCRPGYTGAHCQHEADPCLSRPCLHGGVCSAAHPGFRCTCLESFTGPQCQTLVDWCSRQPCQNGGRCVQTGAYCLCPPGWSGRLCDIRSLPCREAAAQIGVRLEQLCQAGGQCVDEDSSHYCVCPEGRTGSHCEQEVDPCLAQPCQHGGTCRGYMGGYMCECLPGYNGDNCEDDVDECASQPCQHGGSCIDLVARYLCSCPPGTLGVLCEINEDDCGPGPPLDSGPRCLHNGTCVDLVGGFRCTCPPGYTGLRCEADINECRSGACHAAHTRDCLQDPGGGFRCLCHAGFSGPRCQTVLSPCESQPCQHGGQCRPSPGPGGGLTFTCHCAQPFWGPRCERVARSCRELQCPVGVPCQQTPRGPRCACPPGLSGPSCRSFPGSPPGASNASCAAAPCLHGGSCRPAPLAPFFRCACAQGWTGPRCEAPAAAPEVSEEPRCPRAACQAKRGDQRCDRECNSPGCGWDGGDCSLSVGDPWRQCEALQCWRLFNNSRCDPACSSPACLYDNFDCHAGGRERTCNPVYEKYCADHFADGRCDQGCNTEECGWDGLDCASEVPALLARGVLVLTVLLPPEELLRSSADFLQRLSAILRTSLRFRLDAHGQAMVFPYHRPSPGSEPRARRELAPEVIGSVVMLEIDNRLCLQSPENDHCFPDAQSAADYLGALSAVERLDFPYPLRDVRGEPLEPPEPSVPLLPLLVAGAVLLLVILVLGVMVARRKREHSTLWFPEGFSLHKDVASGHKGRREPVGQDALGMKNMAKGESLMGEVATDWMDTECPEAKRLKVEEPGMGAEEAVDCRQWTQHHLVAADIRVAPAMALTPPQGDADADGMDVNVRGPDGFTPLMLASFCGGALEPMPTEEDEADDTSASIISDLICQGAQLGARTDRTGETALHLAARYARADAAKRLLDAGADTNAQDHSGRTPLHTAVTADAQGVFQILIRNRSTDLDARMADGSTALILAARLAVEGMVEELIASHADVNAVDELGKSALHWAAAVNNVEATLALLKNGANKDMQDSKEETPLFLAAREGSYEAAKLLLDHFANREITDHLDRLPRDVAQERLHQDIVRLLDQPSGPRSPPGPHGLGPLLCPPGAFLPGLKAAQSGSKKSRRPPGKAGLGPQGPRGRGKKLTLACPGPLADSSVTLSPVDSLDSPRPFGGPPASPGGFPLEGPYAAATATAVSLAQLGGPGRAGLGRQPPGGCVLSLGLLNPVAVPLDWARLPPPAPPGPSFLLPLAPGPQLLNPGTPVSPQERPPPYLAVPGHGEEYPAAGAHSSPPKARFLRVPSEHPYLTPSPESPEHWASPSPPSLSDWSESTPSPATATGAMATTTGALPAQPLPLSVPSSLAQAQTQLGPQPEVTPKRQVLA

[20] = small-molecule microarray binders of probe aEGFR, primary screen, biochemical, biotinylated probe, 635/667 nm fluorescence (AID 1097); settings: higher = more signal;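 further: probe is a biotinylated anti-EGFR antibody binding compounds printed on slides; score combines fluorescence near 667 nm and signal to noise of each spot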

C=CC[C@@H](O)c1ccc(O)c(F)c1
composite z-score [1]: 1.77 and 0.459
composite z-score [2]: 0.897 and -0.727
composite z-score [3]: -0.0695 and -0.194
composite z-score [4]: -0.03 and -1.69
composite z-score [5]: -1.42 and -2.14
composite z-score [6]: -0.627 and -0.0657
composite z-score [7]: 0.684 and 0.704
z-score [8]: 0.572 (inactive) and -1.4 (inactive)
composite z-score [9]: -0.922 and -0.799
composite z-score [10]: -0.132 and 0.0392
composite z-score [11]: -0.508 and -0.514
z-score [12]: 0.442 (inactive) and -0.907 (inactive)
z-score [13]: -0.6 (inactive) and -1.52 (inactive)
z-score [14]: -0.389 (inactive) and -1.67 (inactive)
composite z-score [15]: -0.471 and -1.19
z-score [16]: 0.336 (inactive) and 1.94 (inactive)
composite z-score [17]: -0.0329 and -0.0221
composite z-score [18]: -2.36 and -0.702
composite z-score [19]: -1.4 and -0.883
composite z-score [20]: -0.384 and -0.381

C[C@@H]1CC[C@@H](C(=O)O)N[C@H]1c1ccc(-c2ccco2)cc1
composite z-score [1]: -0.462
composite z-score [2]: 0.712
composite z-score [3]: -0.0502
composite z-score [4]: 0.422
composite z-score [5]: 0.571
composite z-score [6]: 0.486
composite z-score [7]: 0.811
z-score [8]: 0.0786 (inactive)
composite z-score [9]: 0.583
composite z-score [10]: -0.0173
composite z-score [11]: 1.06
z-score [12]: 0.804 (inactive)
z-score [13]: -0.383 (inactive)
z-score [14]: -0.476 (inactive)
composite z-score [15]: 0.534
z-score [16]: -0.0778 (inactive)
composite z-score [17]: 0.0331
composite z-score [18]: 1.26
composite z-score [19]: 0.945
composite z-score [20]: -0.115

COC(=O)[C@@]1(Cc2ccccc2)[C@H]2c3cc(C(=O)N(C)C)n(Cc4ccc(C)c(F)c4F)c3C[C@H]2CN1C(=O)c1ccccc1
composite z-score [1]: 1 and 0.986
composite z-score [2]: -0.481 and 0.787
composite z-score [3]: 0.162 and 0.639
composite z-score [4]: 0.384 and 0.451
composite z-score [5]: 1.5 and 1.71
composite z-score [6]: 1.39 and 1.48
composite z-score [7]: 1.39 and 1.12
z-score [8]: 3.35 (inactive) and -0.497 (inactive)
composite z-score [9]: 0.705 and 2.39
composite z-score [10]: 0.176 and 0.567
composite z-score [11]: -0.325 and 1.23
z-score [12]: -0.542 (inactive) and -0.0959 (inactive)
z-score [13]: -0.991 (inactive) and 1.01 (inactive)
z-score [14]: -0.447 (inactive) and 1.48 (inactive)
composite z-score [15]: 3.44 and 3.67
z-score [16]: -0.359 (inactive) and -0.543 (inactive)
composite z-score [17]: 0.378 and 0.513
composite z-score [18]: -0.566 and 0.645
composite z-score [19]: 0.636 and 1.06
composite z-score [20]: 0.168 and 0.646

C=CCN(Cc1ccccc1)C(=O)C1N(c2c(Cl)cccc2CO)C(=O)C2C(C(=O)O)C3C=CC21O3 (stereo not given)
composite z-score [1]: 1.77 and 1.95
composite z-score [2]: -1.28 and -0.799
composite z-score [3]: -0.176 and -0.166
composite z-score [4]: -1.74 and -0.702
composite z-score [5]: -2.4 and -2.37
composite z-score [6]: -1.18 and -0.797
composite z-score [7]: -0.822 and -0.464
z-score [8]: -1.05 (inactive) and 1.16 (inactive)
composite z-score [9]: -0.877 and -0.563
composite z-score [10]: -0.418 and -0.137
composite z-score [11]: -1.44 and -1.17
z-score [12]: -3.28 (inactive) and 1.06 (inactive)
z-score [13]: -0.875 (inactive) and -0.0197 (inactive)
z-score [14]: -1.39 (inactive) and 0.236 (inactive)
composite z-score [15]: -1.2 and -1.34
z-score [16]: 3.06 (inactive) and 1.29 (inactive)
composite z-score [17]: -0.114 and 0.0686
composite z-score [18]: -2.68 and -3.18
composite z-score [19]: -2.25 and -1.57
composite z-score [20]: -0.21 and -0.395

C=CCN(CCCCC)C(=O)C(c1cccs1)N(C(=O)/C=C\C(=O)O)c1ccc(CCO)cc1 (stereo not given)
composite z-score [1]: 0.786 and 0.657
composite z-score [2]: -1.96 and -1.13
composite z-score [3]: -0.182 and -0.201
composite z-score [4]: -0.507 and -1.34
composite z-score [5]: -1.77 and -0.81
composite z-score [6]: 0.279 and -0.706
composite z-score [7]: 1.53 and 1.51
z-score [8]: 0.349 (inactive) and 0.348 (inactive)
composite z-score [9]: -0.713 and -0.498
composite z-score [10]: 0.106 and -0.274
composite z-score [11]: 0.275 and -0.0988
z-score [12]: 0.472 (inactive) and 0.0638 (inactive)
z-score [13]: -0.265 (inactive) and 0.206 (inactive)
z-score [14]: 0.499 (inactive) and 0.494 (inactive)
composite z-score [15]: 1.64 and 0.636
z-score [16]: 0.295 (inactive) and -0.109 (inactive)
composite z-score [17]: -0.254 and -0.0927
composite z-score [18]: -1.9 and -1.27
composite z-score [19]: -1.01 and -1.02
composite z-score [20]: -0.309 and -0.313

CO[C@@H]1COC(=O)[C@H](Cc2ccccc2)NC(=O)CC=C[C@@H](C)[C@H](OC)COC(=O)[C@@H](C)NC(=O)CC=C[C@H]1C
composite z-score [1]: -0.501 and -1.33
composite z-score [2]: 1.23 and 0.603
composite z-score [3]: -0.132 and -0.168
composite z-score [4]: 0.0044 and 0.401
composite z-score [5]: -0.223 and -0.012
composite z-score [6]: -0.258 and -0.159
composite z-score [7]: 0.383 and 0.284
z-score [8]: 0.361 (inactive) and -0.178 (inactive)
composite z-score [9]: 0.409 and -0.084
composite z-score [10]: 0.154 and -0.271
composite z-score [11]: 1.53 and 1.15
z-score [12]: -0.706 (inactive) and -0.356 (inactive)
z-score [13]: -1.71 (inactive) and -1.2 (inactive)
z-score [14]: -0.916 (inactive) and -0.753 (inactive)
composite z-score [15]: 0.469 and -0.0887
z-score [16]: -0.0559 (inactive) and 0.361 (inactive)
composite z-score [17]: -0.217 and -0.393
composite z-score [18]: 1.45 and 1.06
composite z-score [19]: 1.07 and 0.862
composite z-score [20]: -0.0616 and -0.0438

C=C[C@@H](C)[C@@H](O)c1ccc(OCCO)cc1
composite z-score [1]: 1.01 and 0.0727
composite z-score [2]: -1.44 and -0.971
composite z-score [3]: -0.232 and -0.273
composite z-score [4]: -1.47 and -1.27
composite z-score [5]: -1.86 and -1.3
composite z-score [6]: -0.408 and -0.496
composite z-score [7]: -0.477 and -0.674
z-score [8]: 4.33 (inactive) and 1.84 (inactive)
composite z-score [9]: -1.9 and -0.848
composite z-score [10]: -0.242 and -0.644
composite z-score [11]: -0.851 and 0.0376
z-score [12]: 0.0436 (inactive) and -2.75 (inactive)
z-score [13]: 0.162 (inactive) and -0.815 (inactive)
z-score [14]: -0.607 (inactive) and 0.262 (inactive)
composite z-score [15]: -1.11 and -0.508
z-score [16]: -0.0921 (inactive) and 1.12 (inactive)
composite z-score [17]: 0.0893 and 0.2
composite z-score [18]: -1.72 and -1.7
composite z-score [19]: -0.574 and -0.377
composite z-score [20]: -0.397 and -0.374

C=CCN(Cc1ccccc1)C(=O)C1N(c2ccc(CCO)cc2)C(=O)C2C(C(=O)O)C3C=CC21O3 (stereo not given)
composite z-score [1]: 1.72 and 0.902
composite z-score [2]: -0.723 and -0.963
composite z-score [3]: -0.194 and -0.19
composite z-score [4]: -0.362 and -0.749
composite z-score [5]: -2.7 and -2.66
composite z-score [6]: 0.191 and -0.96
composite z-score [7]: 0.161 and -0.559
z-score [8]: 2.4 (inactive) and 1.24 (inactive)
composite z-score [9]: -1.44 and -0.907
composite z-score [10]: -0.0994 and -0.431
composite z-score [11]: -1.64 and -0.655
z-score [12]: 0.774 (inactive) and -0.721 (inactive)
z-score [13]: -0.455 (inactive) and 0.116 (inactive)
z-score [14]: 0.599 (inactive) and -1.29 (inactive)
composite z-score [15]: -0.933 and -1.02
z-score [16]: 1.12 (inactive) and 2.04 (inactive)
composite z-score [17]: 0.0395 and 0.0834
composite z-score [18]: -2.88 and -1.99
composite z-score [19]: -1.35 and -1.12
composite z-score [20]: -0.418 and -0.305
